Test results: PubChem BioAssay AID686979 (National Center for Advancing Translational Sciences (NCATS), 2013)
Several values for one entry are separate records, joined by “and”; a condition that tells them apart may be missing. Equal entries are not always repeated. Screen size: about 420,000 compounds; about 50,000 (12%) were called active. Inconclusive results (about 26%) are left out. Calls follow the shape of the dose curve; as a rule, active = well fitted inhibition curve with a large enough effect; inconclusive = small, poorly fitted or top-dose-only effect; inactive = flat fitted curve, though single readings scatter. Many of the other results were omitted from the sample, so actives are more common in it than they were. A structure can be active in one record and inactive in another.

Assay: qHTS for Inhibitors of human tyrosyl-DNA phosphodiesterase 1 (TDP1): qHTS in cells in presence of CPT; also: nearly all actives have a fitted effect of over 55% in size
Details: chicken DT40 Tdp1-/-;hTDP1 cells + 20 nM CPT, ATP luminescence, 48 h; series mostly up to 46.2 µM; activity change, negative = growth inhibition: at the top concentration
How it was run: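 Cell growth measured by CellTiter-Glo luminescence after a minimum 48 h, 37 C compound exposure with 20 nM CPT in Tdp1-knockout DT40 cells stably expressing hTDP1, seeded 400/well; qHTS titration format.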
% is scaled to controls: 0 for no effect and ±100 for the full control effect; potency is read from the fitted curve at half-maximal effect.

SMILES	activity change, negative = growth inhibition	Potency
CNc1cnc(-c2cc(OC)c(OC)c(OC)c2)cn1	8.84% (inactive)	–
CC(C)C12CN3CC(C(C)C)(CN(C1)C3c1ccc(OCc3ccccc3)cc1)C2=O (configuration not stated)	0.582% (inactive)	–
Cc1ccccc1NC(=O)C1CCN(C(=O)NC2CCCCC2)CC1	17.2% (inactive)	–
Cc1cccc(-c2noc(CCC(=O)NC3CCCC3)n2)c1	0.0036% (inactive)	–
Cc1occc(=O)c1OCc1c(Cl)cccc1Cl	-17.7% (inactive)	–
COC(=O)C1=C(O)/C(=C/c2ccc(OCC(=O)Nc3ccccc3)cc2)N=C1C	-4.89% (inactive)	–
Cc1cc(C)nc(N/N=C/c2ccc([N+](=O)[O-])o2)n1	–	23.1 µM (active)
CSCC(=O)N1CCCC(C(=O)c2cc(F)ccc2F)C1 (configuration not stated)	-5% (inactive)	–
CC(C)=C(NC(=O)c1ccco1)C(=O)NCCc1nc2ccccc2[nH]1	14% (inactive)	–
CC(C)=CC1C(C(=O)O)C1(C)C (configuration not stated)	-2.77% (inactive)	–
CCC(C)c1ccccc1N1CC(C(=O)N2CCN(S(=O)(=O)c3ccc(F)cc3)CC2)CC1=O (configuration not stated)	-14.4% (inactive)	–
CC(=O)c1cccc(NC(=O)Nc2ccc(C)cc2)c1	4.63% (inactive)	–
O=C(COC(=O)/C=C/c1cccc(Cl)c1)NCCc1ccccc1	0.178% (inactive)	–
Cc1[nH]n(-c2ccccc2)c(=O)c1CCOC(=O)c1ccc(C(F)(F)F)cc1	4.03% (inactive)	–
NNC(=O)C1CC(O)CN1S(=O)(=O)c1ccc(Cl)cc1 (configuration not stated)	-1.12% (inactive)	–
COc1ccc(Br)cc1CNC(=O)c1cc(=O)[nH]c2ccc(S(=O)(=O)N3CCCC3)cc12	-0.462% (inactive)	–
CC(=O)Nc1ccc(S(=O)(=O)N2CCCC2C(=O)O)cc1 (configuration not stated)	6.9% (inactive)	–
Cc1onc(C(=O)Nc2ccc3c(c2)OCO3)c1[N+](=O)[O-]	-30.1% (inactive)	–
COc1ccc(C2=NS(=O)(=O)N(C)C(C(=O)N3CCCCC3)=C2)cc1	-1.91% (inactive)	–
CC(C)(C)C(=O)OCc1nc(-c2ccc(O)c(O)c2)cs1	–	6.51 µM (active)
O=C(Nc1ncccc1O)c1ccc(S(=O)(=O)N2CCCC2)cc1	–	14.6 µM (active)
COC(=O)C1=C(NC(=O)C(C)(C)C)CCS1	-7.7% (inactive)	–

SMILES	activity change, negative = growth inhibition	Potency
Cc1cc(NC(=O)c2ccc(-c3ccc(Cl)cc3)o2)cc(-c2nc3ncccc3o2)c1O	0.843% (inactive)	–
COCCn1c(SCC(=O)Nc2ccc(F)cc2F)nc2c(c1=O)SCC2	-8.27% (inactive)	–
CC(C)C1=CC2=CC[C@H]3[C@](C)(C(=O)O)CCC[C@]3(C)C2CC1 (some centres not stated)	26.1% [at 9.04 µM] (inactive)	–
CCOC(=O)c1cccc(NC(=O)CCOc2ccccc2)c1	10.4% (inactive)	–
Cc1nc2cc(NC(=O)NCc3ccccc3)ccc2o1	-25.7% (inactive)	–
Cc1ccc2nc3c(cc(C(=O)NCCc4ccccc4)c(=N)n3CC3CCCO3)c(=O)n2c1 (configuration not stated)	–	20.6 µM (active)
Cc1ccc(-c2ccc(CCC(=O)O)n2-c2ccc(C(N)=O)cc2)cc1	-23.8% (inactive)	–
Cc1c(C(=O)NCC(c2ccco2)N2CCCC2)oc2ccc(Cl)cc12 (configuration not stated)	–	20.6 µM (active)
CC(=O)Nc1ccc(CN2CCC(Oc3ccc(C(=O)N4CCCC4)cc3)CC2)cc1	-13.6% (inactive)	–
COC(=O)C1CCN(C(=O)NC2CC(=O)N(c3ccc4c(c3)OCCO4)C2)CC1 (configuration not stated)	1.67% (inactive)	–
COCCOC1CCN(C(=O)c2ccc(OC)c(OC3CCN(C(C)C)CC3)c2)CC1	-4.72% (inactive)	–
O=c1ccc(S(=O)(=O)N2CCCC2)cn1Cc1nc(-c2ccccc2)no1	-27.7% (inactive)	–
Cc1ccc(-c2nnc3c4ccccc4c(C)nn23)cc1NC(=O)c1cccc(Br)c1	-2.49% (inactive)	–
CCCCOc1ccc(C(=O)Nc2cccc(-c3nc4ccccc4o3)c2C)cc1	-29.3% (inactive)	–
O=C(c1cc(-c2ccc(F)cc2)on1)N1CCN(c2ccc(F)cc2)CC1	3.72% (inactive)	–
Cc1cnc(NC(=O)CSc2nnc(-c3ccccc3)n2Cc2ccccc2)s1	-13.7% (inactive)	–
COc1ccc2[nH]c3c(c2c1)CCN1C(=O)C(CC(=O)NCCc2ccccn2)C[C@H](C(=O)N2CCOCC2)[C@@]31C (some centres not stated)	-0.962% (inactive)	–
COc1nc(NC2CCCCC2)nc(N2CCCCCC2)n1	–	22.4 µM (active)
O=C(C1CC(=O)N(C2CCCC2)C1)N1CCN(c2cccc(C(F)(F)F)c2)CC1 (configuration not stated)	–	14.6 µM (active)
Cc1ccc(C(C)C)c(OCCSc2nc3ccccc3n2CC(=O)O)c1	-6.59% (inactive)	–
CN(Cc1c(F)cccc1Cl)C(=O)CNC(=O)c1ccc2c(c1)OCO2	-12.9% (inactive)	–
CC(C)N1C(=O)N(c2ccccc2)C(C)(O)CC1(C)C (configuration not stated)	-17% (inactive)	–

SMILES	activity change, negative = growth inhibition	Potency
COCCN1C(=O)c2oc3c(C)cc(C)cc3c(=O)c2C1c1cccc(O)c1 (configuration not stated)	-26.3% (inactive)	–
CC1O[C@H](OC2C(COC3OC(CO)C(O)[C@H](O)C3O)OC(OC3CC[C@]4(C)C(CC[C@@]5(C)[C@@H]4C=C[C@]46OC[C@@]7(CCC(C)(C)C[C@H]74)C(O)C[C@@]56C)C3(C)C)C(O)C2O)C(O)C(O)C1O (some centres not stated)	-3.08% (inactive)	–
O=C(NNC(=O)c1cc(S(=O)(=O)N2CCCCC2)ccc1Cl)c1ccccc1O	–	23.1 µM (active)
Cc1ccc(C)c(C(C)NC(=O)C2CCCO2)c1 (configuration not stated)	-22.5% (inactive)	–
Cc1cccc(OCC(=O)Nc2ccc(C(=O)O)cc2NC(=O)COc2cccc(C)c2)c1	-8.69% (inactive)	–
COCCCNC(=O)/C(C#N)=C/c1c(N2CCCCCC2)nc2ccccn2c1=O	3.95% (inactive)	–
Cc1cc(OC(C)C(=O)Nc2sc3c(c2C(N)=O)CCCC3)ccc1Cl (configuration not stated)	-25% (inactive)	–
CCN(CC)c1ccc(/C=N/NC(=O)CNC(=O)c2cccs2)cc1	2.32% (inactive)	–
CC1(C)OC(=O)C2=C(C[C@@H](C3CC3)O[C@H]2c2ccc(Cl)cc2)O1	-2.98% (inactive)	–
COc1cc(OC)c2c(c1)OC(=O)CC2c1cc(OC)c(OC)c(OC)c1 (configuration not stated)	-9.46% (inactive)	–
CC(C)Cn1c(N)c(C(=O)COC(=O)CN2C(=O)C3CC=CCC3C2=O)c(=O)n(C)c1=O (configuration not stated)	–	16.4 µM (active)
C=CC[C@H](CC(=O)NCCO)C(=O)N[C@@H](COC(=O)[C@@H](CC=C)Cc1ccc(F)cc1)Cc1c[nH]c2ccccc12	–	29.1 µM (active)
COc1ccc(OC)c(NC(=O)c2cc(-c3cc(F)ccc3OCC3CCCO3)n[nH]2)c1 (configuration not stated)	–	8.2 µM (active)
COC(=O)N(C)C[C@@H]1OCc2cnnn2CCCC(=O)N([C@@H](C)CO)C[C@@H]1C	-3.67% (inactive)	–
COCCCn1cc(CN2CC(N(C)C)CS2(=O)=O)nn1 (configuration not stated)	-6.4% (inactive)	–
C[C@@H](NC(=O)c1nc[nH]c1C(=O)N1CCN(C(=O)OC(C)(C)C)CC1)c1ccccc1	-20.9% (inactive)	–
Cc1ccc(F)c(NC(=O)CCOc2ccccc2C)c1	-23.1% (inactive)	–
COc1cccc2cc(C(=O)N3CCN(C(=O)c4ccccc4)CC3)c(=O)oc12	-16.3% (inactive)	–
CN(C(=O)COC(=O)c1cc(=O)[nH]c2ccccc12)C1CCCCC1	-1.93% (inactive)	–
CN(c1ccccn1)c1ncnc2[nH]ncc12	-1.97% (inactive)	–
O=C(CN1CCCCCC1)Nc1c(Cl)cc(Cl)cc1Cl	-25.1% (inactive)	–
CCOC(=O)[C@H]1[C@H]2COc3cc(OC)ccc3[C@@H]2N2C(=O)N(c3ccc(Br)cc3)C(=O)[C@@]12C	–	25.9 µM (active)

SMILES	activity change, negative = growth inhibition	Potency
CCCCCCn1c(=O)n2n(c1=O)C[C@]1(OC(=O)NCc3ccc(OC)c(OC)c3)CN(S(=O)(=O)c3ccc(C)cc3)C[C@]1(O)C2	–	23.1 µM (active)
O=C(c1ccc(Cn2cc([N+](=O)[O-])cn2)o1)N1CCCC1	15.4% (inactive)	–
CC(Oc1ccccc1)C(=O)Nc1c2c(nn1-c1ccccc1)CS(=O)C2 (configuration not stated)	4.72% (inactive)	–
COCc1c(C(=O)NC2CCCCC2)cnn1-c1nccc(-c2ccccc2OC)n1	5.12% [at 9.04 µM] (inactive)	–
CO[C@]1(NC(=O)CSC(F)F)C(=O)N2C(C(=O)O)=C(CSc3nnnn3CCO)CO[C@H]21	1.05% (inactive)	–
O=C(Nc1ccc2nc(SCC(=O)N3CCCc4ccccc43)sc2c1)c1ccc(Cl)cc1	–	5.17 µM (active)
CCOC(=O)c1cnn2c(SC)ncnc12	-17.6% (inactive)	–
CCOC(=O)N1CCC(N2Cc3cccc(C(=O)Nc4ccc(S(=O)(=O)N(CC)CC)cc4)c3C2=O)CC1	-18.8% (inactive)	–
CCOC(=O)C(C)Sc1nc2ccccc2c(=O)n1CC1CCCCC1 (configuration not stated)	–	12.6 µM (active)
CC[C@]12c3[nH]c4ccc(Cl)cc4c3CCN1C(=O)[C@@H](CC(=O)NCCN1CCOCC1)C[C@@H]2C(=O)N1CCN(C(=O)C2CC2)CC1	-14.3% (inactive)	–
CCCN1C(=O)C(Cc2nc3ccccc3c(=O)n2-c2ccccc2)c2cc(C)ccc21 (configuration not stated)	–	inactive and 16.4 µM (active)
CCCn1c(NCc2ccc(N(CC)CC)cc2)nc2ccccc21	–	25.9 µM (active)
COc1cc2c(=O)c(S(=O)(=O)c3ccc(C(C)C)cc3)cn(Cc3ccccc3C)c2cc1OC	–	6.51 µM (active)
CCCN(CCC)CCNC(=O)c1ccc2c(c1)NC(=O)C(CS(=O)(=O)Cc1cccc(Br)c1)N2 (configuration not stated)	-21.3% (inactive)	–
Cc1ccc(-c2c3c(=O)n(C)c(=O)n(C)c3cn2-c2ccccc2O)cc1	-1.44% (inactive)	–
CCOc1ccc(-n2c(C)nc3c(cnn3-c3ccc(C)cc3)c2=O)cc1	–	5.17 µM (active)
COC(=O)Cn1cc(C(=O)c2cccs2)c2ccccc21	-6.42% (inactive)	–
CC(C)Cn1c(SCC(=O)Nc2ccc(Cl)cc2F)nc(O)cc1=O	26.8% (inactive)	–
O=C(CSc1nc2ccccc2c(=O)n1-c1ccc(F)cc1)NC1CC1	-14.4% (inactive)	–
O=C1NC(c2ccccc2)Oc2ccccc21 (configuration not stated)	-11.4% (inactive)	–
CC(C)(C)NC(=O)COc1ccc(CNc2ccc3[nH]c(=O)[nH]c3c2)cc1	2.77% (inactive)	–
Brc1ccc(CN2CC[C@H]3C=CCc4cccc(c43)C2)cc1	–	14.1 µM (active)

SMILES	activity change, negative = growth inhibition	Potency
CCCn1nc(C(=O)NNC(=O)CCOc2ccccc2OCC)c2ccccc2c1=O	1.4% (inactive)	–
CC(C)(C)CC(C)(C)NCC(O)COCCOc1ccc(Br)cc1 (configuration not stated)	–	5.17 µM (active)
CCc1nc2ccc(C(=O)Nc3cccc(OC)c3)cn2c1N(CCC(C)C)CCN(C)C	-98.8% (inactive)	–
C[C@H](CO)N1C[C@H](C)[C@@H](CN(C)S(=O)(=O)c2ccc(F)cc2)OCc2cnnn2CCCC1=O	-11.4% (inactive)	–
CCc1nn(-c2cc(Oc3cccc4ccccc34)nc(-c3ccccc3)n2)c(N)c1C#N	–	10.3 µM (active)
CC(C)[C@H](NC(=O)OCc1ccccc1)C(=O)OCc1ccccc1	5.67% (inactive)	–
O=C(NNC(=O)C1CCN(c2ncccn2)CC1)c1ccccc1	-3.34% (inactive)	–
CCC1(CC)C(=O)C2=C3C1[C@H](C(=O)OC)C=C(C(=O)OC)C[C@H]3[C@H]1C(=O)N(Cc3ccccc3)C(=O)[C@H]1[C@H]2C (some centres not stated)	–	4.61 µM (active)
COc1ccc(OCc2ccc(-c3nc(C#N)c(N4CCN(c5ccccc5)CC4)o3)o2)cc1	1.42% (inactive)	–
C#CCNC(=O)C[C@@H]1C[C@@]2(C(=O)OCC)CCCC=C2N(Cc2ccco2)C1=O	-5.49% (inactive)	–
COc1ccc(C(=O)CSc2nccc(=O)[nH]2)cc1	-10.5% (inactive)	–
COC(=O)c1ccc2nc(-c3cccc(Br)c3)c(Cc3ccccc3C(F)(F)F)n2c1	-1.17% (inactive)	–
O=C1C(c2[nH]c3ccccc3c2O)=Nc2ccccc21	-24.8% (inactive)	–
Cc1cc(Nc2ccc(C(=O)N3CCCCC3)cc2)c2cccc(C)c2n1	-29.6% (inactive)	–
Cc1ccc(N(Cc2cc3ccccc3[nH]c2=O)C(=O)c2cccs2)cc1	-9.6% (inactive)	–
NC1=CC(=O)C(=O)c2cccnc21	–	3.66 µM (active)
Cc1ccc(NC(=O)c2sc3nc(N)c(C#N)cc3c2N)cc1	-7.66% (inactive)	–
COCCn1nnnc1C(c1cc2ccc(OC)cc2[nH]c1=O)N1CCc2ccccc2C1 (configuration not stated)	-27.8% (inactive)	–
CN(C)c1nc(-c2cccnc2)nc(-c2ccc(Cl)cc2)c1C#N	-57.4% (inactive)	–
